The nature of assay [1]: qHTS assay to test for compound auto fluorescence at 535 nm (green) in HEK293 cells (AID 720680).
Assay [2] in a line: qHTS assay to test for compound auto fluorescence at 460 nm (blue) in HEK293 cell free culture (AID 720681). In short, it runs like this: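 Test compounds were pinned into cell-free culture medium (DMEM with 10% FBS) and fluorescence was read directly at Ex/Em 405/460 nm. Signals were expressed as fluorescence equivalents of triamterene, with DMSO vehicle as control.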
In general terms: In qHTS, concentration-response curves come from the screen itself.

Assay [3] in a line: qHTS assay to test for compound auto fluorescence at 535 nm (green) in HEK293 cell free culture (AID 720682). In short, it runs like this:
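Compounds were pin-transferred into cell-free DMEM with 10% FBS, and green fluorescence was read at excitation 485 nm and emission 535 nm. Intensities were expressed as fluorescein-equivalent values.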

Assay [4] in a line: qHTS assay to test for compound auto fluorescence at 590 nm (red) in HEK293 cell free culture (AID 720683). Put shortly:
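Tox21 10K library compounds were pinned into cell-free DMEM with 10% FBS and fluorescence was read at excitation 540 nm. Activity is expressed as Rose Bengal sodium equivalency.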

Assay [5] can be described thus: qHTS assay to test for compound auto fluorescence at 590 nm (red) in HepG2 cell free culture (AID 720684). Put shortly:
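Ex 540 / Em 590 nm read of compound in cell-free MEM (10% FBS). Rose Bengal sodium reference.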

A short description of assay [6]: qHTS assay to test for compound auto fluorescence at 460 nm (blue) in HepG2 cell free culture (AID 720685). In short, it runs like this: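 Cell-free plates of MEM plus 10% FBS received 23 nL compound or DMSO vehicle; blue-channel (405/460 nm) intensity scored against triamterene as reference fluorophore.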
Assay [7] can be described thus: qHTS assay to test for compound auto fluorescence at 535 nm (green) in HepG2 cell free culture (AID 720686).
A short description of assay [8]: qHTS assay to test for compound auto fluorescence at 460 nm (blue) in HepG2 cells (AID 720687). Put shortly:
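Cells (2,000/well in MEM with 10% FBS) attached overnight at 37 C, then were exposed to compound or DMSO for 1 hr at 37 C, 5% CO2. Fluorescence read at Ex/Em 405/460 nm, expressed as triamterene-equivalent signal.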

Assay [9] concerns the target Glucocorticoid receptor (Homo sapiens) (UniProt P04150). Nature of the assay: qHTS assay to identify small molecule agonists of the glucocorticoid receptor (GR) signaling pathway (AID 720691; active = well fitted activation curve with a large enough effect in the signal ratio in the repeat runs, not every such curve was filed as active; the % refers to the signal ratio; also: potency is read from the fitted curve at half-maximal effect). The settings on record: GR-bla HeLa, beta-lactamase reporter ratio, 18 h; activation: at 62.4 µM (top of the series). Put shortly:
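Agonist-mode qHTS in HeLa cells stably expressing a glucocorticoid-response-element beta-lactamase reporter. Fluorescence intensity read with FRET substrate (2 h, room temperature) after 18 h compound treatment at 37 C.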

Assay [10] shares this target. Nature of the assay: qHTS assay to identify small molecule antagonists of the glucocorticoid receptor (GR) signaling pathway (AID 720692; active = well fitted inhibition curve with a large enough effect in the signal ratio in the repeat runs, not every such curve was filed as active; the % refers to the signal ratio). In short, it runs like this: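 Inhibition of dexamethasone-driven (5 nM final) beta-lactamase expression was measured in GRE-reporter HeLa cells over 18 h at 37C. Fluorescence was read after 2 h with the B/G FRET substrate at room temperature.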

Results on 18 molecules are retold here after PubChem BioAssay (Tox21).

Values joined by “and” are separate entries in the source; they are usually repeats but may differ in a detail not shown here. Equal values may be shown once. Results filed as inconclusive are left out. Some structures have more than one record in an assay (separate samples or runs), and their calls can disagree. Active and inactive are the calls of the source. Unless noted, calls follow the shape of the dose curve; as a rule, active = well fitted curve in the direction sought with a large enough effect in the repeat runs; inconclusive = weak or mixed curves; inactive = flat fitted curve, though single readings scatter. Residues, ends and D or L forms follow the SMILES beside them.

Sequence of Glucocorticoid receptor (Homo sapiens) (P04150 whole entry, looked up): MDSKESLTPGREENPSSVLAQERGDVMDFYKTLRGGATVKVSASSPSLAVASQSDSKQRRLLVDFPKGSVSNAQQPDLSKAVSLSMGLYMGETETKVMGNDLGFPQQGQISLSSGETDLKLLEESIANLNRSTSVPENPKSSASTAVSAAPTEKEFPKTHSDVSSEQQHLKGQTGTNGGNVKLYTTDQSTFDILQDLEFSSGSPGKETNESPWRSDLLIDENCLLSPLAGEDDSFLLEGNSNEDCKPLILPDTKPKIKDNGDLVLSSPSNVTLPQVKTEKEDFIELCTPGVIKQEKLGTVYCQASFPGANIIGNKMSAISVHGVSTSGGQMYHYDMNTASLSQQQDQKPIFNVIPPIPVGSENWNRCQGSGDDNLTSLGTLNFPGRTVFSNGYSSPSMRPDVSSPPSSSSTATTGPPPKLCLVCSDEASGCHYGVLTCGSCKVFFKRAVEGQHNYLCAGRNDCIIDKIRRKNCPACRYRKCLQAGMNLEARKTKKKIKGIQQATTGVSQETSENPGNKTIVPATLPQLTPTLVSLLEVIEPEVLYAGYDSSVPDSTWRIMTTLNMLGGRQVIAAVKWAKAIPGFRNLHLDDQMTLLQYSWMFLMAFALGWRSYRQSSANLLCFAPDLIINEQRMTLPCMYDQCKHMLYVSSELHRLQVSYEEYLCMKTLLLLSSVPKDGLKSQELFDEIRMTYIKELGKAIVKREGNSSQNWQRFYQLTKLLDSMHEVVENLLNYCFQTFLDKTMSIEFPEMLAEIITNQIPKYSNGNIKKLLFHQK

For `C[C@@H]1O[C@@H]1P(=O)(O)O`, the call in assay [1], in assay [3], in [4] and in assay [5] was inactive. The Potency entry in assay [2], in assay [6], in assay [7], in assay [8] and in assay [9] was “inactive” each time.

As to `CC(C)[C@H](NC(=O)[C@H](CC(=O)O)NC(=O)[C@H](CCCCN)NC(=O)[C@@H](N)CCCN=C(N)N)C(=O)N[C@@H](Cc1ccc(O)cc1)C(=O)O` (H-RKDVY-OH), the call in [1], in assay [3], in assay [4] and in [5] was inactive. Also, the Potency entry in assay [2], in [6], in assay [7], in assay [8], in [9] and in [10] was “inactive” throughout.

`NCC(O)CC(=O)O` (centres undefined): the molecule was classed as inactive in assay [1], in assay [3], in assay [4] and in assay [5]. The Potency entry in assay [2], in assay [6], in assay [7], in [8], in assay [9] and in assay [10] was “inactive” throughout.

Consider `Cc1onc(-c2c(F)cccc2Cl)c1C(=O)N[C@@H]1C(=O)N2[C@@H]1SC(C)(C)[C@@H]2C(=O)O`, for which the molecule was called inactive in assay [1], in assay [3], in assay [4] and in assay [5]. Besides, the Potency entry in [2], in assay [6], in assay [7], in assay [8], in assay [9] and in assay [10] was “inactive” throughout.

On to `COc1ccc([C@@H]2CC(=O)c3c(O)cc(O[C@@H]4O[C@H](CO[C@@H]5O[C@@H](C)[C@H](O)[C@@H](O)[C@H]5O)[C@@H](O)[C@H](O)[C@H]4O)cc3O2)cc1O`, for which the molecule was classed as inactive in [1], in assay [3], in [4] and in assay [5]. The Potency entry in assay [2], in assay [6], in [7], in assay [8], in [9] and in assay [10] was “inactive” in each case.

As for `CNC(=O)C[C@@H](N)C(=O)N[C@@H](C(=O)N[C@@H]1C(=O)N2[C@@H]1SC(C)(C)[C@@H]2C(=O)O)c1ccc(O)cc1`, the call in [1], in assay [3], in [4] and in [5] was inactive. Also, the Potency result in [2], in assay [6], in assay [7], in [8] and in [9] was “inactive” each time.

As for `CCN(CC)CCOC[C@H]1O[C@@H](O)[C@H](OCCN(CC)CC)[C@@H](O)[C@@H]1O`, the molecule was classed as inactive in assay [1], in [3], in assay [4] and in [5]. In addition, the Potency entry in [2], in assay [6], in assay [7], in assay [8], in assay [9] and in [10] was “inactive” in each case.

Turning to `FC(F)(F)COCC(F)(F)F`, the molecule was classed as inactive in assay [1], in assay [3], in assay [4] and in [5]. Also, the Potency entry in [2], in assay [6], in [7], in assay [8] and in assay [9] was “inactive” each time.

Regarding `CNCC(=O)N[C@@H](CCCN=C(N)N)C(=O)N[C@H](C(=O)N[C@@H](Cc1ccc(O)cc1)C(=O)N[C@H](C(=O)N[C@@H](Cc1cnc[nH]1)C(=O)N1CCC[C@H]1C(=O)N[C@@H](C)C(=O)O)C(C)C)C(C)C`, the outcome in assay [1], in assay [3], in assay [4] and in assay [5] was inactive. The Potency result in [2], in [6], in assay [7], in assay [8], in assay [9] and in [10] was “inactive” in each case.

Regarding `C/C(=C(/CCO)SSCC1CCCO1)N(C=O)Cc1cnc(C)nc1N` (centres undefined), the outcome in [1], in assay [3], in [4] and in [5] was inactive. For the same molecule, the Potency result in assay [2], in assay [6], in [7] and in assay [8] was “inactive” throughout. Besides, the Potency result in assay [9] is “inactive and 21.3 µM (active)”.

As to `CC(O)(c1ccc(Cl)cc1)c1ccc(Cl)cc1`, the result in [1], in assay [3], in assay [4] and in [5] was inactive. The Potency entry in assay [2], in assay [6], in [7], in assay [8] and in assay [9] was “inactive” throughout.

As to `C=CC(N)CCC(=O)O` (centres undefined), the result in [1], in assay [3], in [4] and in assay [5] was inactive. The Potency entry in assay [2], in assay [6], in [7], in [8] and in assay [9] was “inactive” in each case.

Take `CC(C)(S)C(=O)N[C@@H](CS)C(=O)O`: the molecule was called inactive in assay [1], in [3], in assay [4] and in [5]. Further, the Potency entry in [2], in [6], in assay [7], in assay [8], in [9] and in [10] was “inactive” each time.

Take `CCCC(=O)c1cc(O)c(O)cc1O`: the outcome in assay [1], in [3], in assay [4] and in [5] was inactive. For the same molecule, the Potency result in assay [2], in assay [6], in assay [7], in assay [8] and in [9] was “inactive” each time.

For the molecule `Cc1cc(N)c2ccccc2[n+]1CCCCCCCCCC[n+]1c(C)cc(N)c2ccccc21`, the outcome in [1], in [3], in assay [4] and in assay [5] was inactive. In addition, the Potency entry in assay [2], in [6], in assay [7], in [8] and in [9] was “inactive” each time.

Regarding `CC(C)c1ncc([N+](=O)[O-])n1C`, the outcome in assay [1], in [3], in assay [4] and in assay [5] was inactive. Further, the Potency result in assay [2], in assay [6], in assay [7], in [8] and in [9] was “inactive” in each case.

As for `CCCCCCCCCCCCCCCCCCOCC(COP(=O)([O-])OCC[N+](C)(C)C)OC` (centres undefined), the result in assay [1], in assay [3], in [4] and in [5] was inactive. In addition, the Potency result in [2], in assay [6], in assay [7], in assay [8] and in assay [9] was “inactive” in each case.

Regarding `O=C(O)[C@H]1CN(C/C=C/P(=O)(O)O)CCN1`, the outcome in assay [1], in assay [3], in assay [4] and in [5] was inactive. The Potency entry in assay [2], in assay [6], in [7], in assay [8] and in [9] was “inactive” throughout.
